Holding throughout (settings): mRNA level, 48 h; actives raise or lower the signal
Read-out in one test: MYC, MYC (gene 4609)
Nature of the test: LTEA_HepaRG_MYC: Life Technologies and Expression Analysis (LTEA) Assay for MYC using HepaRG (AID 2283518). In outline: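 Expression changes were scored by TaqMan qRT-PCR with ACTB, GAPDH and POLR2A normalization. Cultures in serum-free induction medium received duplicate 8-point concentration series, highest 100 uM, for 48 h; DMSO (0.5%) served as baseline.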

Read-out in test [1]: Paternally Expressed 10 (PEG10), PEG10 (gene 23089)
Briefly: LTEA_HepaRG_PEG10: Life Technologies and Expression Analysis (LTEA) Assay for Paternally Expressed 10 (PEG10) using HepaRG (AID 2283520).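 As to AC50: PEG10 transcript by qRT-PCR normalised to ACTB GAPDH and POLR2A.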 An outline of the steps:
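Chemicals tested on HepaRG cells for 48 h, highest concentration 100 uM. PEG10 expression assessed by qRT-PCR relative to DMSO control.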

Read-out in test [2]: Nuclear factor NF-kappa-B p105 subunit (Homo sapiens) (UniProt P19838)
Nature of the test: LTEA_HepaRG_NFKB1: Life Technologies and Expression Analysis (LTEA) Assay for Nuclear Factor Kappa B Subunit 1 (NFKB1) using HepaRG (AID 2283521).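 As to outcome: TaqMan qRT-PCR transcript normalised to ACTB GAPDH and POLR2A housekeeping genes.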 In outline: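 Differentiated human HepaRG cells were exposed for 48 h in serum-free induction medium to eight concentrations (top 100 uM, half-log steps, 0.5% DMSO), in duplicate. NFKB1 mRNA was measured by TaqMan qRT-PCR, normalized to ACTB/GAPDH/POLR2A, and fitted bidirectionally against DMSO.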

Read-out in test [3]: Protein phosphatase 2A (PPP2R4), PTPA (gene 5524)
Briefly: LTEA_HepaRG_PPP2R4: Life Technologies and Expression Analysis (LTEA) Assay for Protein phosphatase 2A (PPP2R4) using HepaRG (AID 2283522). In outline:
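Gene-expression endpoint in HepaRG hepatic cells: 48 h treatment across eight half-log concentrations up to 100 uM in 0.5% DMSO. PPP2R4 mRNA by qRT-PCR, normalized to three endogenous control genes.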

Read-out in test [4]: Phosphatase and tensin (PTEN), PTEN (gene 5728)
Briefly: LTEA_HepaRG_PTEN: Life Technologies and Expression Analysis (LTEA) Assay for Phosphatase and tensin (PTEN) using HepaRG (AID 2283523). In outline: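 HepaRG cells, 48 h after plating, exposed in duplicate for 48 h in serum-free induction medium to 8 half-log concentrations up to 100 uM (0.5% DMSO). PTEN mRNA by qRT-PCR, normalized to ACTB, GAPDH, POLR2A; bidirectional fit versus DMSO.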

Read-out in test [5]: solute carrier (SLC22A1), SLC22A1 (gene 6580)
Nature of the test: LTEA_HepaRG_SLC22A1: Life Technologies and Expression Analysis (LTEA) Assay for solute carrier (SLC22A1) using HepaRG (AID 2283524). In outline:
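Differentiated human HepaRG cells in serum-free induction medium, exposed 48 h in duplicate to 8-point half-log series from 100 µM top in 0.5% DMSO. SLC22A1 mRNA by TaqMan qRT-PCR normalized to ACTB, GAPDH, POLR2A; bidirectional fit versus DMSO.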

Read-out in test [6]: Pyruvate Dehydrogenase Kinase 4 (PDK4), PDK4 (gene 5166)
Nature of the test: LTEA_HepaRG_PDK4: Life Technologies and Expression Analysis (LTEA) Assay for Pyruvate Dehydrogenase Kinase 4 (PDK4) using HepaRG (AID 2283525). In outline:
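HepaRG cells plated 48 h, then switched to serum-free induction medium and exposed in duplicate for 48 h to 8 half-log concentrations from 100 uM in 0.5% DMSO. PDK4 mRNA measured by qRT-PCR, normalized to ACTB, GAPDH and POLR2A; bidirectional fit versus DMSO.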

Read-out in test [7]: NAD(P)H dehydrogenase [quinone] 1 (NQO1), NQO1 (gene 1728)
Nature of the test: LTEA_HepaRG_NQO1: Life Technologies and Expression Analysis (LTEA) Assay for NAD(P)H dehydrogenase [quinone] 1 (NQO1) using HepaRG (AID 2283526). An outline of the steps:
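Human HepaRG hepatic cells received chemicals for 48 h in serum-free induction medium with 0.5% DMSO, up to 100 uM. Expression was assessed by TaqMan qRT-PCR against housekeeping controls and fitted bidirectionally against DMSO.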

Read-out in test [8]: Nuclear factor erythroid 2-related factor 2 (Homo sapiens) (UniProt Q16236)
Nature of the test: LTEA_HepaRG_NFE2L2: Life Technologies and Expression Analysis (LTEA) Assay for Nuclear factor erythroid 2-related factor 2 (NFE2L2) Transcription Factor using HepaRG (AID 2283527).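 As to outcome: TaqMan qRT-PCR transcript level normalised to ACTB GAPDH and POLR2A housekeeping genes.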 In outline:
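Differentiated human HepaRG cells, serum-free induction medium, exposed 48 h in duplicate to eight half-log concentrations up to 100 uM in 0.5% DMSO. NFE2L2 mRNA by Fluidigm TaqMan qRT-PCR, normalised to ACTB, GAPDH, POLR2A; bidirectional change versus DMSO.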

Read-out in test [9]: succinate dehydrogenase complex iron sulfur subunit B (SDHB), SDHB (gene 6390)
Nature of the test: LTEA_HepaRG_SDHB: Life Technologies and Expression Analysis (LTEA) Assay for succinate dehydrogenase complex iron sulfur subunit B (SDHB) using HepaRG (AID 2283528). An outline of the steps: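 HepaRG, 48 h exposure, 8-pt half-log series from 100 uM in 0.5% DMSO, duplicates. Readout: SDHB mRNA by Fluidigm qRT-PCR vs housekeeping genes; bidirectional fit relative to DMSO.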

Read-out in test [10]: Signal transducer and activator of transcription 3 (Homo sapiens) (UniProt P40763)
Nature of the test: LTEA_HepaRG_STAT3: Life Technologies and Expression Analysis (LTEA) Assay for Signal transducer and activator of transcription (STAT3) using HepaRG (AID 2283529). In outline:
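Differentiated HepaRG cells, serum-free induction medium, dosed 48 h in duplicate, 8 half-log concentrations from 100 uM in 0.5% DMSO. STAT3 mRNA by qRT-PCR, normalised to ACTB, GAPDH, POLR2A; bidirectional fit versus DMSO.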

Read-out in test [11]: solute carrier (SLCO1B1), SLCO1B1 (gene 10599)
Nature of the test: LTEA_HepaRG_SLCO1B1: Life Technologies and Expression Analysis (LTEA) Assay for solute carrier (SLCO1B1) using HepaRG (AID 2283530). An outline of the steps: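 Human HepaRG cultures treated for 48 h with an eight-concentration half-log series topping at 100 uM; SLCO1B1 measured by qRT-PCR and fitted bidirectionally relative to DMSO.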

Read-out in test [12]: Transforming Growth Factor (TGFA), TGFA (gene 7039)
Nature of the test: LTEA_HepaRG_TGFA: Life Technologies and Expression Analysis (LTEA) Assay for Transforming Growth Factor (TGFA) using HepaRG (AID 2283532). In outline:
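Differentiated HepaRG cells exposed 48 hours in serum-free induction medium, 0.5% DMSO vehicle, 8-point half-log series from 100 uM, in duplicate. TGFA mRNA by TaqMan qRT-PCR, normalised to ACTB, GAPDH, POLR2A; bidirectional fit versus DMSO.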

Read-out in test [13]: Transforming Growth Factor (TGFB1), TGFB1 (gene 7040)
Nature of the test: LTEA_HepaRG_TGFB1: Life Technologies and Expression Analysis (LTEA) Assay for Transforming Growth Factor (TGFB1) Transporter using HepaRG (AID 2283533). In outline:
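Eight-point concentration-response (max 100 uM, half-log) in HepaRG under serum-free induction conditions, 48 h. TGFB1 mRNA by qRT-PCR, housekeeping-normalized.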

Read-out in test [14]: Tumor necrosis factor receptor 1 (TNFRSF1A), TNFRSF1A (gene 7132)
Briefly: LTEA_HepaRG_TNFRSF1A: Life Technologies and Expression Analysis (LTEA) Assay for Tumor necrosis factor receptor 1 (TNFRSF1A) using HepaRG (AID 2283535). In outline:
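Assay uses 48 h chemical treatment of differentiated HepaRG monolayers, tested in duplicate at eight concentrations from 100 uM downward in 0.5% DMSO. mRNA is normalized to ACTB, GAPDH and POLR2A, with induction or suppression fitted relative to vehicle.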

Read-out in test [15]: Thyroid Hormone Responsive (THRSP), THRSP (gene 7069)
Nature of the test: LTEA_HepaRG_THRSP: Life Technologies and Expression Analysis (LTEA) Assay for Thyroid Hormone Responsive (THRSP) using HepaRG (AID 2283536). An outline of the steps: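 Differentiated HepaRG cells treated 48 h in serum-free induction medium with 8 half-log concentrations up to 100 uM (0.5% DMSO), duplicates. THRSP mRNA by TaqMan qRT-PCR normalised to ACTB, GAPDH, POLR2A; bidirectional fit versus DMSO.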

Read-out in test [16]: Cellular tumor antigen p53 (Homo sapiens) (UniProt P04637)
Nature of the test: LTEA_HepaRG_TP53: Life Technologies and Expression Analysis (LTEA) Assay for Tumor Protein P53 (TP53) using HepaRG (AID 2283537). An outline of the steps:
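HepaRG, 48 h exposure, top 100 uM, half-log 8-point, 0.5% DMSO vehicle, duplicates. Read: TP53 mRNA by TaqMan qRT-PCR, normalised to ACTB/GAPDH/POLR2A; bidirectional fit vs DMSO.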

Read-out in test [17]: matrix metalloproteinase-3 (MMP3), MMP3 (gene 4314)
Nature of the test: LTEA_HepaRG_MMP3: Life Technologies and Expression Analysis (LTEA) Assay for matrix metalloproteinase-3 (MMP3) using HepaRG (AID 2283519). In outline:
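HepaRG cells (~100,000/well) in serum-free induction medium were dosed in duplicate for 48 h with an 8-point half-log series from 100 uM, 0.5% DMSO. MMP3 mRNA was quantified by Fluidigm TaqMan qRT-PCR, normalized to three housekeeping genes.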

Read-out in another test: TIMP1, TIMP1 (gene 7076)
Briefly: LTEA_HepaRG_TIMP1: Life Technologies and Expression Analysis (LTEA) Assay for TIMP1 using HepaRG (AID 2283534).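 As to outcome: TaqMan qRT-PCR signal normalized to ACTB GAPDH and POLR2A housekeeping genes.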 An outline of the steps:
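TIMP1 induction or repression in HepaRG cells after 48 h chemical exposure (eight concentrations, highest 100 uM), assessed by normalized qRT-PCR with bidirectional fitting to DMSO controls.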

Read-out in test [18]: sulfotransferase 2A1 (SULT2A1), SULT2A1 (gene 6822)
Briefly: LTEA_HepaRG_SULT2A1: Life Technologies and Expression Analysis (LTEA) Assay for sulfotransferase 2A1 (SULT2A1) using HepaRG (AID 2283531). An outline of the steps: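 Gene-expression endpoint in a human liver cell line: SULT2A1 mRNA change after 48 h chemical treatment, curves fitted in both directions relative to 0.5% DMSO vehicle. Concentrations spanned eight half-log steps from 100 uM.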

The values that follow come from PubChem BioAssay (EPA / NIEHS).

Active and inactive are the calls of the source. The calls were made as follows: active = hit-call score of the fitted dose curve at least 0.9, where 1 is the maximum; inactive = score below 0.9.

Nuclear factor NF-kappa-B p105 subunit (Homo sapiens), sequence (P19838 whole entry, looked up): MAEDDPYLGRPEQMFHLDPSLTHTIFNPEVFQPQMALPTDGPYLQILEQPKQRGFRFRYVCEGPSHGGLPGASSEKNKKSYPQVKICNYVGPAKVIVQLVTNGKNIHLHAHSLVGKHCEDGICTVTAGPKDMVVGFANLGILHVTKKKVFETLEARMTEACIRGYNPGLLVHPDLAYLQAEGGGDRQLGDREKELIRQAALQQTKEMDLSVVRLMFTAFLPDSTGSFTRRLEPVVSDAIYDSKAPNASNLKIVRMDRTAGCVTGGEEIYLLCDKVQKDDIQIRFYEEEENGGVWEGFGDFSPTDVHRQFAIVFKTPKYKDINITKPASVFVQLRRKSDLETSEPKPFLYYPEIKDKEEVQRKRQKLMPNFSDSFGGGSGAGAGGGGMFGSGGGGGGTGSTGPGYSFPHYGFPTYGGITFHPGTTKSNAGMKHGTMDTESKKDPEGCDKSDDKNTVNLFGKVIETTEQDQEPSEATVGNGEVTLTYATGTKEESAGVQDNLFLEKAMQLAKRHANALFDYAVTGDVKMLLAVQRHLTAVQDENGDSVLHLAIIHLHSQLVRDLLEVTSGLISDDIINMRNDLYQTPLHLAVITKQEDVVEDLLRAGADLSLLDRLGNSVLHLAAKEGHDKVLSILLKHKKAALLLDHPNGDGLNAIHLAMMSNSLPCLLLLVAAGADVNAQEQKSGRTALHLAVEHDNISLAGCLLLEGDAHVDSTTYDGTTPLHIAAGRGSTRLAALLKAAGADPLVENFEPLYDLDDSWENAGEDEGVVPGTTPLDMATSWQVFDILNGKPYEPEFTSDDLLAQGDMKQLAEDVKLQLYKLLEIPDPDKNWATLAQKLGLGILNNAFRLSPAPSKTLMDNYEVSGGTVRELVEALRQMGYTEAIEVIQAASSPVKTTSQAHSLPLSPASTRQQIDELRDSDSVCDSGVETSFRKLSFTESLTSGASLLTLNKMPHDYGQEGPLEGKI
Signal transducer and activator of transcription 3 (Homo sapiens), sequence (P40763 whole entry, looked up): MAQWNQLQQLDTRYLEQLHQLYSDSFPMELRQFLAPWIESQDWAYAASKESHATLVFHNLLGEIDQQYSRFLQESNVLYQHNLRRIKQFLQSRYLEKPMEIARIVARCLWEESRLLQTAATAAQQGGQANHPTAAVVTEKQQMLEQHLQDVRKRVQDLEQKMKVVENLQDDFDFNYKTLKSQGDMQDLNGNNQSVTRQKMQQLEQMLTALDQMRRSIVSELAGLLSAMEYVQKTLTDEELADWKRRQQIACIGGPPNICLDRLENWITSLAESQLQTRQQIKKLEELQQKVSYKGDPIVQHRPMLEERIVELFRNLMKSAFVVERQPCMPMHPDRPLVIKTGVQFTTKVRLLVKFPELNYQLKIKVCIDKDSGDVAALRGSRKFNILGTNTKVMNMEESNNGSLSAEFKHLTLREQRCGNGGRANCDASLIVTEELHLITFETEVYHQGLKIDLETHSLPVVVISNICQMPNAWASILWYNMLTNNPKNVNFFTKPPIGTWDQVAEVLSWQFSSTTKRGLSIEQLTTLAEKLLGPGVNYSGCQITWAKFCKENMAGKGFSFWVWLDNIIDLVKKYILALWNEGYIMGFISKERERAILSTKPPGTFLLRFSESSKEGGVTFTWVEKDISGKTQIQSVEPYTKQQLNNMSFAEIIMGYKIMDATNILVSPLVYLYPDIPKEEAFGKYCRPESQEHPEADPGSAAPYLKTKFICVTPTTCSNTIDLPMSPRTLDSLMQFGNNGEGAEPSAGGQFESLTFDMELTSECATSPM
Nuclear factor erythroid 2-related factor 2 (Homo sapiens), sequence (Q16236 whole entry, looked up): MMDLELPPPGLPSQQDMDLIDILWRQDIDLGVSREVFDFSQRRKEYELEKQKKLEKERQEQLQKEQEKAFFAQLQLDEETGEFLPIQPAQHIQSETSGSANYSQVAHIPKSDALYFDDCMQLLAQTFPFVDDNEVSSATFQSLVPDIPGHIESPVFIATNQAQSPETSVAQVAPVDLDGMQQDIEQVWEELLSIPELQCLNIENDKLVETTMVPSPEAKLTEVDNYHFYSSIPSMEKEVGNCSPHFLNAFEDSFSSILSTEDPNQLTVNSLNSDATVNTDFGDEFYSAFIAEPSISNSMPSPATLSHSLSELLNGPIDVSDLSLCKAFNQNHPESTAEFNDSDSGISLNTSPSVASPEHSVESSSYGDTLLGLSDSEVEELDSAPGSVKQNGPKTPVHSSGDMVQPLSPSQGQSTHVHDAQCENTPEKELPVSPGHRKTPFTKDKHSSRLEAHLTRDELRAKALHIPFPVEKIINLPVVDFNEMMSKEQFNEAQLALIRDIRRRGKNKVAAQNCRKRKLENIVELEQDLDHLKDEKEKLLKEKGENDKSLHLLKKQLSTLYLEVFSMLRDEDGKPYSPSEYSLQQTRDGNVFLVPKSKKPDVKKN
Cellular tumor antigen p53 (Homo sapiens), sequence (P04637 whole entry, looked up): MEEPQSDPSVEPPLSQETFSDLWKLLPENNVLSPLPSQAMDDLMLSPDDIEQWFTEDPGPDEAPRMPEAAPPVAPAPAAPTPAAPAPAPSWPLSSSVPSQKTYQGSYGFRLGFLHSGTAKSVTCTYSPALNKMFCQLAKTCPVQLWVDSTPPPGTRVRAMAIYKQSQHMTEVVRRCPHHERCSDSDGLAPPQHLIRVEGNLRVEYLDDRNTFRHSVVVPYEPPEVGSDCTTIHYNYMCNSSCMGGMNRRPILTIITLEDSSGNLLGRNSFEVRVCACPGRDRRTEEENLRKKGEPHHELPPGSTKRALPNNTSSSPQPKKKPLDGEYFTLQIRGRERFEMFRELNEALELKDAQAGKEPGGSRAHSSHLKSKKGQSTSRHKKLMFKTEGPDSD

As for `CON(C)C(=O)Nc1ccc(Cl)c(Cl)c1`, the AC50 is 78.6 µM (active) with MYC, MYC (gene 4609); 65.3 µM (active) in test [1]; 50 µM (active) in test [5]; 86.9 µM (active) in test [8]; 11.4 µM (active) in [15]; 69.8 µM (active) in [16]. Moreover, the outcome in test [2], in test [3], in test [4], in [6], in test [7] and in test [9] was inactive. The outcome in test [10], in [11], in test [12], in test [13] and in [14] was inactive.
As for `CCCC1COC(Cn2cncn2)(c2ccc(Cl)cc2Cl)O1` (centres undefined), the AC50 with MYC, MYC (gene 4609) was 35.4 µM (active); in [17], 89.4 µM (active); in [1], 15 µM (active); in test [5], 40.5 µM (active); in [6], 12.3 µM (active); in test [7], 50 µM (active). Also, the AC50 in test [8] was 83.6 µM (active); in test [11] it was 62.8 µM (active); in test [12] it was 50 µM (active); in [15] it was 7.44 µM (active); in test [16], 34.3 µM (active). Besides, the outcome in [2] is “inactive”; in [3], “inactive”; in test [4], “inactive”; in test [9], “inactive”; in test [10], “inactive”; with TIMP1, TIMP1 (gene 7076) it was “inactive”. Moreover, the molecule was classed as inactive in test [14].
`CCCCC(CC)COC(=O)c1ccccc1C(=O)OCC(CC)CCCC` (centres undefined): the outcome with MYC, MYC (gene 4609) was “inactive”; in test [17], “inactive”; in [1] it was “inactive”; in [2], “inactive”; in test [3], “inactive”; in test [4] it was “inactive”. Also, the call in test [5], in test [6], in test [7], in test [8], in [9] and in test [10] was inactive. For the same molecule, the call in [11], in test [18], in test [12], in test [14], in [15] and in test [16] was inactive.
As to `Cc1c(F)c(F)c(COC(=O)C2C(/C=C(\Cl)C(F)(F)F)C2(C)C)c(F)c1F` (centres undefined), the outcome was “inactive” with MYC, MYC (gene 4609); “inactive” in test [1]; “inactive” in [2]; “inactive” in test [3]; “inactive” in test [4]; “inactive” in test [6]. Moreover, the molecule was called inactive in [7], in test [8], in test [9], in test [10], in test [11] and in test [12]. Moreover, the outcome in [13] is “inactive”; with TIMP1, TIMP1 (gene 7076), “inactive”; in [14] it was “inactive”; in test [15], “inactive”; in test [16], “inactive”. Besides, in test [5], the AC50 was 12.3 µM (active).
As for `O=C(Nc1ccccc1)Nc1ccnc(Cl)c1`, the outcome with MYC, MYC (gene 4609) is “inactive”; in test [6], “inactive”; in [15] it was “inactive”. Also, the AC50 in [1] was 31.8 µM (active); in test [2], 39.2 µM (active); in test [3], 77.7 µM (active); in test [4] it was 75.2 µM (active); in test [5], 68 µM (active); in [7], 82.6 µM (active). Besides, the AC50 is 82.3 µM (active) in test [8]; 94 µM (active) in test [9]; 42.6 µM (active) in [10]; 82.1 µM (active) in [11]; 76.1 µM (active) in test [12]; 80 µM (active) in test [13]. Also, the concentration at half-maximal activity (AC50) with TIMP1, TIMP1 (gene 7076) is 74.9 µM (active); in test [14], 96.7 µM (active); in test [16], 74 µM (active).
